“And” between values parts separate entries of the source, which are not always exact repeats. Equal entries are not always repeated. Records with an inconclusive call do not appear. A call without a number means that no potency is given here. The source made the active and inactive calls. Unless noted, calls follow the shape of the dose curve; as a rule, active = well fitted curve in the direction sought with a large enough effect in the repeat runs; inconclusive = weak or mixed curves; inactive = flat fitted curve, though single readings scatter.
Tests used:
[1] = qHTS assay to test for compound auto fluorescence at 535 nm (green) in HEK293 cells (AID 720680)
[2] = qHTS assay to test for compound auto fluorescence at 460 nm (blue) in HEK293 cell free culture (AID 720681)
How it was run: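 Blue fluorescence (Ex 405/Em 460 nm, triamterene-equivalent) was read immediately after pin transfer of compound or DMSO into medium (DMEM, 10% FBS) without cells.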

[3] = qHTS assay to test for compound auto fluorescence at 535 nm (green) in HEK293 cell free culture (AID 720682)
How it was run: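 Read-out: 485/535 nm fluorescence intensity, calibrated against fluorescein. Medium only (DMEM + 10% FBS, no cells); test compound or DMSO vehicle added by pintool before plate reading.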

[4] = qHTS assay to test for compound auto fluorescence at 590 nm (red) in HEK293 cell free culture (AID 720683)
How it was run: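 Red-channel autofluorescence of compounds in culture medium (DMEM, 10% FBS), no cells, measured at 540/590 nm. Rose Bengal sodium is the reference fluorophore for equivalence.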

[5] = qHTS assay to test for compound auto fluorescence at 590 nm (red) in HepG2 cell free culture (AID 720684)
How it was run: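 Plate contents were MEM with 10% FBS plus test compound or DMSO, no cells. Fluorescence was recorded with 540 nm excitation and 590 nm emission.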

[6] = qHTS assay to test for compound auto fluorescence at 460 nm (blue) in HepG2 cell free culture (AID 720685)
How it was run: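 Compound (23 nL) or DMSO pinned into cell-free MEM with 10% FBS; blue fluorescence read at 405/460 nm excitation/emission, expressed as auto-fluorescence equivalency to triamterene.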

[7] = qHTS assay to test for compound auto fluorescence at 535 nm (green) in HepG2 cell free culture (AID 720686)
[8] = qHTS assay to test for compound auto fluorescence at 460 nm (blue) in HepG2 cells (AID 720687)
How it was run: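 Blue-channel autofluorescence (Ex/Em 405/460 nm, triamterene-equivalent) was measured after 1 hr compound exposure at 37 C, 5% CO2. Cells were HepG2, plated overnight at 37 C in MEM plus 10% FBS.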

[9] = biological target: Glucocorticoid receptor (Homo sapiens) (UniProt P04150); test: qHTS assay to identify small molecule agonists of the glucocorticoid receptor (GR) signaling pathway (AID 720691; active = well fitted activation curve with a large enough effect in the signal ratio in the repeat runs, not every such curve was filed as active; the % refers to the signal ratio; also: potency is read from the fitted curve at half-maximal effect)
How it was run: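 Reporter read-out: fluorescence intensity following 2 h room-temperature LiveBLAzer B/G FRET substrate loading. Prior step: GR-bla HeLa cells held 4 h, then treated 18 h at 37 C.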

[10] = biological target: Glucocorticoid receptor (Homo sapiens) (UniProt P04150); test: qHTS assay to identify small molecule antagonists of the glucocorticoid receptor (GR) signaling pathway (AID 720692; active = well fitted inhibition curve with a large enough effect in the signal ratio in the repeat runs, not every such curve was filed as active; the % refers to the signal ratio; also: potency is read from the fitted curve at half-maximal effect)
How it was run: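 Dexamethasone (5 nM final) stimulated a stably integrated GRE-beta-lactamase reporter in HeLa cells during 18 h co-incubation with compounds; signal was quantified as fluorescence intensity of B/G FRET substrate after 2 h.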

Sequence of Glucocorticoid receptor (Homo sapiens) (P04150 whole entry, looked up): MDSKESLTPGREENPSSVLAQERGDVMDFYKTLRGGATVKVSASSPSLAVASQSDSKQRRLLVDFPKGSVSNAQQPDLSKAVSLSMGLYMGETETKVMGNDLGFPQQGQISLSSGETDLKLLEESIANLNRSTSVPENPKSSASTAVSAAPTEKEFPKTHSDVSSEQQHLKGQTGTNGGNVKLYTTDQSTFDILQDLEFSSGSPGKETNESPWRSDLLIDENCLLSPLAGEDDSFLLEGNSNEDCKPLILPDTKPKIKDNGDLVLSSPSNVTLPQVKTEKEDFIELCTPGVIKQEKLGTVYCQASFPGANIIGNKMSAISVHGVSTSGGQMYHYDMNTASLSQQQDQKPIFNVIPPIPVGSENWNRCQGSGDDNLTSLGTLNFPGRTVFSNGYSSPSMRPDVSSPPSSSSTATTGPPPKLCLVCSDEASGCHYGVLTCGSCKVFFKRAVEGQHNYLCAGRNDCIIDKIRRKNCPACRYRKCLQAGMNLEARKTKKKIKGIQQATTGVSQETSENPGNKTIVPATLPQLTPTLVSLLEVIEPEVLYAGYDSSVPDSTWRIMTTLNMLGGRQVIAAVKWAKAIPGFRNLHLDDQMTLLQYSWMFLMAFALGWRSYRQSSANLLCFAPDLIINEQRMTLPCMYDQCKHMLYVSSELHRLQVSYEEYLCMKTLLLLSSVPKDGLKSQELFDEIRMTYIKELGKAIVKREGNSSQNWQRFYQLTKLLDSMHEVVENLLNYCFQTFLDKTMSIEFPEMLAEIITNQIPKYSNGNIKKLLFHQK

SMILES | outcome [1] | outcome [2] | outcome [3] | outcome [4] | outcome [5] | outcome [6] | outcome [7] | outcome [8] | Potency [9] | Potency [10]
C[C@]12CCC(=O)C(O)=C1CC[C@@H]1[C@@H]2CC[C@]2(C)C(=O)CC[C@@H]12 | inactive | inactive | inactive | inactive | inactive | inactive | inactive | inactive | inactive | inactive
N[C@@H](Cc1ccc(N(CCCl)CCCl)cc1)C(=O)O | inactive | inactive | inactive | inactive | inactive | inactive | inactive | inactive | inactive | inactive
N#CCCCl | inactive | inactive | inactive | inactive | inactive | inactive | inactive | inactive | inactive | inactive
O=C(O)CC[N+](=O)[O-] | inactive | inactive | inactive | inactive | inactive | inactive | inactive | inactive | inactive | inactive
Cc1cc(Cl)ccc1OCCCC(=O)O | inactive | inactive | inactive | inactive | inactive | inactive | inactive | inactive | inactive | inactive
Nc1ccc(-c2ccc(N)c(N)c2)cc1N | inactive | inactive | inactive | inactive | inactive | inactive | inactive | inactive | – | –
S=C1NCCN1 | inactive | inactive | inactive | inactive | inactive | inactive | inactive | inactive | – | –
CCOC(=O)C(C)OC(=O)c1cc(Oc2ccc(C(F)(F)F)cc2Cl)ccc1[N+](=O)[O-] (stereo unspecified) | inactive | inactive | inactive | inactive | inactive | inactive | inactive | inactive | inactive | inactive
Nc1ccc(-c2ccccc2)cc1 | inactive | inactive | inactive | inactive | inactive | inactive | inactive | inactive | – | –
CCOP(=S)(OCC)O/N=C(\C#N)c1ccccc1 | inactive | inactive | inactive | inactive | inactive | inactive | inactive | inactive | inactive | inactive
Oc1cc(Cl)ccc1Cl | inactive | inactive | inactive | inactive | inactive | inactive | inactive | inactive | inactive | inactive
C=CCc1ccc2c(c1)OCO2 | inactive | inactive | inactive | inactive | inactive | inactive | inactive | inactive | – | –
CCCCCCCCOC(=O)c1ccccc1C(=O)OCCCCCCCC | inactive | inactive | inactive | inactive | inactive | inactive | inactive | inactive | – | –
O=S(=O)(Oc1ccc(Cl)cc1)c1ccc(Cl)cc1 | inactive | inactive | inactive | inactive | inactive | inactive | inactive | inactive | inactive | –
CCN(CC)C(=O)/C(Cl)=C(\C)OP(=O)(OC)OC | inactive | inactive | inactive | inactive | inactive | inactive | inactive | inactive | inactive | inactive
CNC(=O)N(C)c1nnc(C(C)(C)C)s1 | inactive | inactive | inactive | inactive | inactive | inactive | inactive | inactive | – | –
O=P(O)(O)CCCl | inactive | inactive | inactive | inactive | inactive | inactive | inactive | inactive | – | –
CCc1cccc(CC)c1N(COC)C(=O)CCl | inactive | inactive | inactive | inactive | inactive | inactive | inactive | inactive | inactive | –
CCCCCCOC(=O)c1ccccc1C(=O)OCCCCCC | inactive | inactive | inactive | inactive | inactive | inactive | inactive | inactive | inactive | inactive
Cc1c(COC(=O)[C@@H]2[C@H](/C=C(\Cl)C(F)(F)F)C2(C)C)cccc1-c1ccccc1 | inactive | inactive | inactive | inactive | inactive | inactive | inactive | inactive | – | –
Nc1cccnc1 | inactive | inactive | inactive | inactive | inactive | inactive | inactive | inactive | – | –
Oc1c(Cl)c(Cl)c(Cl)c(Cl)c1Cl | inactive | inactive | inactive | inactive | inactive | inactive | inactive | inactive | inactive | –
CC(C)=CC1C(C(=O)OCc2coc(Cc3ccccc3)c2)C1(C)C (stereo unspecified) | inactive | inactive | inactive | inactive | inactive | inactive | inactive | inactive | inactive | 21.8 µM (active)
O=Cc1ccco1 | inactive | inactive | inactive | inactive | inactive | inactive | inactive | inactive | – | –
CC(C)(c1cc(Cl)c(O)c(Cl)c1)c1cc(Cl)c(O)c(Cl)c1 | inactive | inactive | inactive | inactive | inactive | inactive | inactive | inactive | inactive | 12.3 µM (active) and 6.92 µM (active)
Oc1cc(Cl)ccc1Oc1ccc(Cl)cc1Cl | inactive | inactive | inactive | inactive | inactive | inactive | inactive | inactive | inactive | –
C=C(C)[C@H]1Cc2c(ccc3c2O[C@@H]2COc4cc(OC)c(OC)cc4[C@@H]2C3=O)O1 | inactive | inactive | inactive | inactive | inactive | inactive | inactive | inactive | inactive | –
CCOCN(C(=O)CCl)c1c(C)cccc1CC | inactive | inactive | inactive | inactive | inactive | inactive | inactive | inactive | inactive | –

SMILES | outcome [1] | outcome [2] | outcome [3] | outcome [4] | outcome [5] | outcome [6] | outcome [7] | outcome [8] | Potency [9] | Potency [10]
NNC(=S)NN | inactive | inactive | inactive | inactive | inactive | inactive | inactive | inactive | – | –
CCC(CC)Nc1c([N+](=O)[O-])cc(C)c(C)c1[N+](=O)[O-] | inactive | inactive | inactive | inactive | inactive | inactive | inactive | inactive | inactive | inactive
O=C(O)C(F)(F)C(F)(F)C(F)(F)C(F)(F)C(F)(F)C(F)(F)C(F)(F)F | inactive | inactive | inactive | inactive | inactive | inactive | inactive | inactive | – | –
Cc1ccccc1[N+](=O)[O-] | inactive | inactive | inactive | inactive | inactive | inactive | inactive | inactive | inactive | inactive
CCCCCc1cc(O)cc(O)c1 | inactive | inactive | inactive | inactive | inactive | inactive | inactive | inactive | – | –
CCC(C)(c1ccc(O)cc1)c1ccc(O)cc1 | inactive | inactive | inactive | inactive | inactive | inactive | inactive | inactive | – | –
NC(=S)Nc1ccccc1 | inactive | inactive | inactive | inactive | inactive | inactive | inactive | inactive | inactive | inactive
CCCCC(CC)COC(=O)Cl (stereo unspecified) | inactive | inactive | inactive | inactive | inactive | inactive | inactive | inactive | inactive | inactive
CCCCCCCCC(=O)NCc1ccc(O)c(OC)c1 | inactive | inactive | inactive | inactive | inactive | inactive | inactive | inactive | 30.1 µM (active) | –
NCc1cccnc1 | inactive | inactive | inactive | inactive | inactive | inactive | inactive | inactive | – | –
CC(C)Oc1cc(-n2nc(C(C)(C)C)oc2=O)c(Cl)cc1Cl | inactive | inactive | inactive | – | inactive | inactive | inactive | inactive | inactive | –
CC(C)(OOC(C)(C)c1ccccc1)c1ccccc1 | inactive | inactive | inactive | – | inactive | inactive | inactive | inactive | inactive | inactive
CCOC(=S)S | inactive | inactive | inactive | – | inactive | inactive | inactive | inactive | – | –
O=[N+]([O-])c1ccc(O)c([N+](=O)[O-])c1 | inactive | inactive | inactive | – | inactive | inactive | inactive | inactive | – | –
O=c1oc2ccccc2c(O)c1C(CC(O)c1ccc(-c2ccc(Br)cc2)cc1)c1ccccc1 (stereo unspecified) | inactive | inactive | inactive | – | inactive | inactive | inactive | inactive | – | –
CC(O)CCO (stereo unspecified) | – | inactive | inactive | inactive | inactive | inactive | inactive | inactive | – | –
C=CCN(CC=C)C(=O)C(Cl)Cl | inactive | inactive | inactive | – | inactive | inactive | inactive | inactive | inactive | inactive
O=C(NC(=O)c1c(F)cccc1F)Nc1ccc(Cl)cc1 | inactive | inactive | inactive | – | inactive | inactive | inactive | inactive | – | –
O=[N+]([O-])c1cccc2ccccc12 | inactive | inactive | inactive | – | inactive | inactive | inactive | inactive | – | –
C1=Cc2cccc3cccc1c23 | inactive | inactive | inactive | inactive | inactive | inactive | inactive | inactive | inactive | inactive
CC(C)c1ccc(CO)cc1 | inactive | inactive | inactive | – | inactive | inactive | inactive | inactive | – | –
COc1ccc(C=O)cc1 | inactive | inactive | inactive | – | inactive | inactive | inactive | inactive | inactive | inactive
CC(C)C(=O)OCC(C)(C)C(OC(=O)C(C)C)C(C)C (stereo unspecified) | inactive | inactive | inactive | – | inactive | inactive | inactive | inactive | inactive | inactive
O=C(Nc1ccc(Br)cc1)c1cc(Br)cc(Br)c1O | inactive | inactive | inactive | – | inactive | inactive | inactive | inactive | inactive | –
c1nc[nH]n1 | inactive | inactive | inactive | inactive | inactive | inactive | inactive | inactive | inactive | inactive
C[C@]12CCC(=O)C[C@@H]1CC[C@@H]1[C@@H]2CC[C@]2(C)[C@@H](O)CC[C@@H]12 | – | inactive | inactive | inactive | inactive | inactive | inactive | inactive | – | –
CCOc1cc(C=O)ccc1O | inactive | inactive | inactive | inactive | inactive | inactive | inactive | inactive | inactive | inactive

Reference: PubChem BioAssay (Tox21)
